{
  "source": "ChEMBL document CHEMBL1157539",
  "about": "“Thousands of chemical starting points for antimalarial lead identification” (Nature, 2010)",
  "data": [
    {"test_system": "Plasmodium falciparum", "test": "GSK_TCMDC: Inhibition of Plasmodium falciparum 3D7 in whole red blood cells, using parasite LDH activity as an index of growth. Test compounds present at 2uM", "type": "functional", "units": {"Inhibition": "%"}, "values": [
      {"smiles": "CC(C)(O)CC(C)(C)c1cc(Cl)ccc1O", "Inhibition": 96},
      {"smiles": "O=C(Nc1cccc(C(F)(F)F)c1)NC1CCN(c2ccnc3ccccc23)C1.O=C(O)C(F)(F)F", "note": "(stereo not given)", "Inhibition": 100},
      {"smiles": "O=[N+]([O-])c1ccccc1C=NN=c1cc[nH]c2ccccc12", "Inhibition": 100},
      {"smiles": "COc1ccc2nccc(NC(=O)C3(O)CCC(NCc4ccc5c(c4)NCCS5)CC3)c2n1.Cl", "note": "(stereo not given)", "Inhibition": 93},
      {"smiles": "Cc1cc(NCCc2ccccc2)nc(N/C(=N/CC(=O)OC(C)(C)C)Nc2ccc(C(F)(F)F)cc2)n1.I", "Inhibition": 100},
      {"smiles": "Cc1noc(=O)c2ccc(NC(=O)C(O)(CSc3ccccc3)CC(C)C)cc12", "note": "(stereo not given)", "Inhibition": 99},
      {"smiles": "CC(C)CNCc1cccc(-c2ccc(CN(CCCN3CCN(C)CC3)C(=O)CCC3CCCC3)cc2)c1.O=C(O)C(F)(F)F", "Inhibition": 98},
      {"smiles": "Cc1cc(Cc2ccc(S(=O)(=O)c3cc4c(cc3O)CCN(C)CC4)cc2)ccc1Cl.Cl", "Inhibition": 96},
      {"smiles": "CC1(CCc2ccccc2)N=C(N)N=C(N)C1c1ccc(Cl)c(Cl)c1.Cl", "note": "(stereo not given)", "Inhibition": 98},
      {"smiles": "Cc1nc(C)c(CC(=O)Nc2cccc(-c3cccc(-c4nc5cccc(C)c5[nH]4)c3)c2)s1", "Inhibition": 92},
      {"smiles": "Br.C=CCc1cc(Br)ccc1OCCCON1C(N)=NC(N)=NC1(C)C", "Inhibition": 95},
      {"smiles": "C=CCN(c1ccc(OC)cc1)S(=O)(=O)c1ccc(Cl)c(C(=O)Nc2cccc(C#N)c2)c1", "Inhibition": 96},
      {"smiles": "COc1ccc(-c2nc(NC(=O)CSc3ccc([N+](=O)[O-])cc3)sc2C)cc1", "Inhibition": 100},
      {"smiles": "O=C(Nc1cccc(-c2ccc(CN3CCC(O)CC3)cc2)c1)c1ccc(Cl)cc1.O=C(O)C(F)(F)F", "Inhibition": 95},
      {"smiles": "O=C(Nc1cccc(-c2ccc(CN3CCC(O)CC3)cc2)c1)c1cccc(Cl)c1.O=C(O)C(F)(F)F", "Inhibition": 96},
      {"smiles": "COc1cc2nc(NC3CCN(Cc4ccccc4)CC3)nc(N)c2cc1OC", "Inhibition": 100},
      {"smiles": "O=C(NC1CCN(Cc2cccc(C(F)(F)F)c2)CC1)c1ccc(-c2cccc(Cl)c2)s1.O=C(O)C(F)(F)F", "Inhibition": 89},
      {"smiles": "CCn1cc(CN2C(=O)C(c3ccccc3)(c3ccccc3)N=C2N)cn1.O=CO", "Inhibition": 95},
      {"smiles": "CCN(CCCN1CCCCC1)c1cc(C)nc(Nc2ccc(Cl)cc2)n1.Cl", "Inhibition": 100},
      {"smiles": "CC(C)(C)c1nn(-c2ccc(Cl)cc2)c2[nH]c(=O)c(CNCc3cccs3)cc12", "Inhibition": 100},
      {"smiles": "Cl.O=C(Nc1ccc(C(=O)Nc2ccc(C3=NCCN3)cc2)cc1)Nc1ccc(C2=NCCN2)cc1", "Inhibition": 94},
      {"smiles": "O=C(NC1CC1c1ccccc1)N(CCCn1ccnc1)Cc1csc(-c2ccc(CNCc3ccccc3)cc2)n1.O=C(O)C(F)(F)F", "note": "(stereo not given)", "Inhibition": 96},
      {"smiles": "CCN1CCN(c2cc(C)c3cc(NC(=O)c4ccc(OC)c(OC)c4)ccc3n2)CC1", "Inhibition": 90},
      {"smiles": "COc1cc(F)c2ncc(Cl)c([C@H](O)CN3CCC(NCc4ccc5c(n4)NC(=O)CO5)CC3)c2c1.Cl", "Inhibition": 99},
      {"smiles": "C=CCn1c(Sc2ccc(C#N)c([N+](=O)[O-])c2)nnc1-c1cc(OC)cc(OC)c1", "Inhibition": 96},
      {"smiles": "CN(CCN)Cc1ccc(-c2ccc(-c3nc4cc(C(F)(F)F)ccc4[nH]3)s2)cc1.O=C(O)C(F)(F)F", "Inhibition": 98},
      {"smiles": "CN1CCC(NCc2cccc(-c3ccc(S(=O)(=O)NCCN4CCCC4)s3)c2)CC1.O=C(O)C(F)(F)F", "Inhibition": 91},
      {"smiles": "COc1ccc(Nc2nccc(NCC(O)c3cccc(C(F)(F)F)c3)n2)cc1", "note": "(stereo not given)", "Inhibition": 98},
      {"smiles": "CCc1ccc(-n2c(NC(=O)c3ccccc3)nc3ccc(S(=O)(=O)NC(C)C(C)C)cc32)cc1", "note": "(stereo not given)", "Inhibition": 88},
      {"smiles": "CN1CCN(c2ccnc3ccc(NC(=O)Nc4cccc5c(C#N)cccc45)cc23)CC1", "Inhibition": 91},
      {"smiles": "CCN(CC)CCN(Cc1ccc(-c2ccc(C(F)(F)F)cc2)cc1)C(=O)Cn1c(CCc2cccc(F)c2F)nc(=O)c2sccc21.O=C(O)C(O)C(O)C(=O)O", "Inhibition": 96},
      {"smiles": "O=C(N[C@@H](Cc1ccccc1)C(=O)O)c1cc(-c2ccc(F)cc2)no1.O=C(N[C@@H](Cc1ccccc1)C(=O)O)c1conc1-c1ccc(F)cc1", "Inhibition": 96},
      {"smiles": "CC(CCc1ccccc1)NCC(O)c1cccc(C(F)(F)F)c1.Cl", "note": "(stereo not given)", "Inhibition": 99},
      {"smiles": "CCN1CCC(N(Cc2ccc(-c3ccc(C(F)(F)F)cc3)cc2)C(=O)Cn2nc(C)c(=O)cc2SCc2ccc(F)cc2)CC1.O=C(O)C(O)C(O)C(=O)O", "Inhibition": 94},
      {"smiles": "C[C@H](NC(=O)c1c(CN2CCC(N3CCCCC3)CC2)c(-c2ccccc2)nc2cc(O)ccc12)C1CCCCC1", "Inhibition": 99}
    ]}
  ]
}
